Assay outcomes deposited in PubChem by National Center for Advancing Translational Sciences (NCATS).
S-ASM inh – Inhibitors of Secretory Acid Sphingomyelinase (S-ASM): qHTS. 340,000 tested, 0.006% active. placental ASM, HMU-PC fluorogenic substrate, 60 min. Potency, µM (highest dose often 57.5 µM), without a hit: top-dose activity change, negative = inhibition, usual class: inhibitors; further: potency means the concentration at half of the fitted maximal effect
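Steps: dispense placental human ASM, pin compound, wait 10 min at room temperature, add HMU-PC0 substrate at 9 uM final, incubate 60 min at 37 °C, add stop solution raising pH to 10, read fluorescence.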
Tb PFK block – qHTS Assay to Find Inhibitors of T. brucei phosphofructokinase; Potency, µM (doses to about 57.5 µM), without a hit: top-dose activity, negative = inhibition, actives largely listed as inhibitors; AID 485367, 2010; T. brucei PFK, ADP-Glo luminescence; 330,000 tested, 0.17% active;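 further: potency means the concentration at half of the fitted maximal effect; 0% = uninhibited 1x PFK enzyme wells and -100% = no-enzyme wells; nearly all actives have a fitted effect of over 60% in size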
Target sequence (O15648 whole entry, looked up): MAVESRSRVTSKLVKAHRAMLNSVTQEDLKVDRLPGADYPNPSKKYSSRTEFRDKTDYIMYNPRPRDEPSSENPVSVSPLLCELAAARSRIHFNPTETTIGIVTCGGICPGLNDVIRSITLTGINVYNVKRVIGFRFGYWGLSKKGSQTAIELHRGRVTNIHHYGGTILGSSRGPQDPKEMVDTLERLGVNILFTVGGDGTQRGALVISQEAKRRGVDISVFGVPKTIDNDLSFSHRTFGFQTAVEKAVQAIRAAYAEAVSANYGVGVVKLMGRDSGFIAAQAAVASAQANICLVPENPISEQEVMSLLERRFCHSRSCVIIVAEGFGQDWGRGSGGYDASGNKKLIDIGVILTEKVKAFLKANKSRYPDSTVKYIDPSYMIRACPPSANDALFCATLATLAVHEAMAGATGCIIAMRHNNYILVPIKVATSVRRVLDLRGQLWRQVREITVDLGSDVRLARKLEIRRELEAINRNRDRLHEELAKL
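Activity is normalized to no-enzyme wells (full inhibition) and 1.25 nM enzyme wells (no inhibition). Reaction: 0.5 mM F6P, 0.1 mM ATP, 45 min RT, ADP-Glo luminescence; concentration-response curves fitted and classed by quality.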
p53 reactivator – qHTS assay for re-activators of p53 using a Luc reporter. H1299 p53-A138V BP100-luciferase reporter, luminescence, 24 h. Potency, µM (titrated, usually from 92.2 µM), without a hit: top-dose activity change, positive = activation, hits mostly activators. 320,000 tested, 0.063% active; further: potency means the concentration at half of the fitted maximal effect; % of control where 0% means no effect; nearly all actives have a fitted effect of over 45% in size
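p53-null H1299 cells stably carrying temperature-sensitive p53-A138V and a BP100-luciferase reporter were pinned with compounds (4-point, 1:5 series) and held 24 hrs at 37 deg C. Luminescence was read 10 min after detection reagent.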
AT treatment – qHTS Assay for Identifying a Potential Treatment of Ataxia-Telangiectasia | Potency, µM (series often up to 57.5 µM), for inactives: top-dose activation, usual class: activators | F2112 A-T fibroblasts, KAP-1 phosphorylation AlphaLISA; neocarzinostatin DNA damage 30 min before lysis | 320,000 tested, 0.19% active; further: potency means the concentration at half of the fitted maximal effect; % of control where 0% means no effect; nearly all actives have a fitted effect of over 45% in size
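hTERT-immortalized A-T patient fibroblasts (F2112), 500 cells/well in OPTI-MEM, 1% FBS, got compounds for 60 min, then NCS for 30 min at 37C. Lysates were then assayed for phospho-KAP-1 by AlphaLISA (anti-pKAP1 donor, anti-KAP1 acceptor beads), 6 hr at 25C.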
GCN5L2 inh-1 – qHTS Assay for Inhibitors of GCN5L2; 390,000 tested, 0.21% active; GCN5L2 HAT assay, ThioGlo1 CoA-SH fluorescence; Potency, µM (titrated, usually from 58.9 µM), for inactives: at the highest dose activity change, negative = inhibition, most hits filed as inhibitors; further: potency means the concentration at half of the fitted maximal effect; on the % scale 0 is the no-effect control and ±100 the full control effect
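Preincubate 20nM GCN5L2 with compound 15 min, RT → add 50uM ThioGlo1 + 75uM H3(1-25) + 70uM acetyl-CoA → read fluorescence 0 and 20 min. Primary qHTS; fluorescent artifacts likely.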
ERG-DNA inh – qHTS for Small Molecule Inhibitors of the ERG Ets/DNA interaction. AID 624246, 2012. Potency, µM (doses to about 76.9 µM), for inactives: at the top dose FP activity, negative = inhibition, most hits filed as inhibitors. 370,000 tested, 0.028% active. Transcriptional regulator ERG (Homo sapiens), P11308. fluorescence polarization, His-ERG Ets domain / labelled DNA; active means well fitted inhibition curve with a large enough effect in the polarisation, with a control signal flat; inconclusive means small, poorly fitted or top-dose-only effect, or effect the other way, or a change in a side signal; inactive means no such curve, though single readings can be large or run the other way; the % refers to the polarisation;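 further: polarization taken with two DNA probes labelled with fluorescein and Texas red; potency means the concentration at half of the fitted maximal effect; % of control where 0% means no effect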
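His-tagged ERG Ets domain (1 uM in the protein solution; 300mM KCl, 50mM Tris-HCl, 1mM EDTA, 1mM DTT, pH 7.5) received compound, then a probe mix of 5 nM fluorescein-DNA and 100nM Texas-615-DNA. Fluorescence polarization was read for both dyes.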
GCN5L2 inh-2 – qHTS Assay for Inhibitors of GCN5L2: Hit confirmation; shares compounds with GCN5L2 inh-1; GCN5L2 HAT, ThioGlo1 CoA fluorescence, 20 min; Potency, µM, most hits filed as inhibitors; 140 tested, 70% active
Starred values were filed as active, the others as inactive; i = inactive; ? = inconclusive; · = no result shown. This is a sample that favours compounds with a hit; in the whole collection about 0.55% have one here. Unless noted, the call rests on the fitted dose curve; in most records, active means well fitted curve in the direction sought with a large enough effect; inconclusive means small, poorly fitted or top-dose-only effect, or another doubt; inactive means no such curve, though single readings can be large; an effect the other way counts as inactive or inconclusive.

SMILES	S-ASM inh	Tb PFK block	p53 reactivator	AT treatment	GCN5L2 inh-1	ERG-DNA inh	GCN5L2 inh-2
Cc1ccc(S(=O)(=O)NC(C(=O)Oc2ccc3c(C(F)(F)F)cc(=O)oc3c2)c2ccccc2)cc1 (stereo unspecified)	·	6.2%	-10.1%	6.2%	?	-0.4%	?
Cn1ccnc1SCc1cccc([N+](=O)[O-])c1	2.9%	1.5%	4.8%	-4.3%	-3.0%	-0.6%	·
Nc1nc(Cl)nc2c1ncn2[C@@H]1O[C@H](COP(=O)(O)OP(=O)(O)OP(=O)(O)O)[C@@H](O)[C@H]1O	·	·	·	·	-16.6%	·	·
Cc1ccc(CN2CCC(CNC(=O)Nc3cccc(Cl)c3C)C2)cc1 (stereo unspecified)	·	·	·	·	-6.5%	-3.7%	·
CC(=O)N1c2ccccc2C2(O)N=C(C)SC12 (stereo unspecified)	5.1%	-19.7%	22.2%	-1.0%	7.94µM*	-6.9%	9.13*
CCOC(=O)C1CCCN(C(=O)c2cc(-c3ccco3)nc3ccccc23)C1 (stereo unspecified)	148.0%	-11.6%	-7.8%	-42.1%	28.2µM*	0.8%	18.2*
COCCCn1c(=S)[nH]c2ccc(N3CCOCC3)cc2c1=O	7.9%	1.8%	0.6%	7.6%	?	0.3%	32.4*
CCN(CC)C(=O)COC(=O)c1cc(-c2ccco2)nc2ccccc12	i	-12.9%	?	5.2%	?	-4.8%	32.4*
CCOc1cc(-c2ccc(OC(=O)c3ccc(OC)cc3)c(OC)c2)cc(=O)c2c(C)oc(C)c12	·	·	·	·	-24.8%	-2.2%	·
Cc1cc(C)cc(N=Cc2ccc([N+](=O)[O-])s2)c1	-0.6%	-10.1%	-39.2%	2.6%	-9.4%	12.4%	·
CCSc1ccccc1C(=O)Nc1ccc(S(=O)(=O)NC(C)=O)cc1	2.0%	-10.8%	7.4%	2.4%	17.8µM*	6.3%	?
COc1ccccc1CNc1ccc(-c2nc(-c3ccco3)no2)cc1[N+](=O)[O-]	·	·	·	·	-2.2%	0.0%	·
O=C(Cc1ccc(Cl)cc1Cl)Nc1cccc(S(=O)(=O)Nc2ccccc2F)c1	-9.4%	?	-3.9%	-0.8%	?	-17.6%	?
Cc1ccc2c(c1C)NC(C(=O)O)C1CC=CC21 (stereo unspecified)	-15.2%	?	0.5%	-0.5%	22.4µM*	·	14.5*
Oc1c(Cl)cc(Cl)cc1C1=NNC(c2ccc(Cl)cc2)C1 (stereo unspecified)	17.5%	-8.9%	-6.3%	3.8%	-1.2%	-19.3%	·
CNC(=O)COC(=O)c1cc(-c2ccco2)nc2ccccc12	89.4%	-20.5%	4.0%	2.0%	-26.7%	12.6%	·
COc1cc(C(=O)CC2(O)C(=O)N(Cc3ccccc3Cl)c3ccccc32)cc(OC)c1OC (stereo unspecified)	·	·	·	·	-16.3%	2.2%	·
COC(=O)c1scc2c(=O)cc(C(F)(F)F)[nH]c12	i	-27.9%	-1.8%	-4.7%	22.4µM*	·	36.3*
CNC(=O)NC(=O)C(C)OC(=O)c1c2c(nc3ccccc13)/C(=C/c1cccs1)CC2 (stereo unspecified)	i	-0.2%	?	-0.9%	14.1µM*	-8.6%	?
COc1cc(/C=C2\CCc3c2nc2ccccc2c3C(=O)O)cc(OC)c1OC	368.8%	-14.2%	8.8%	27.8%	12.6µM*	-1.0%	20.4*
